Results published in PubChem BioAssay AID588790 (National Center for Advancing Translational Sciences (NCATS), 2011).
Out of some 1,200 compounds screened, about 85 (7%) were called active. Entries that show only a call come without a potency. The call rests on the fitted dose curve. The sample as a whole holds a higher share of actives than the screen did.
Potency means the concentration at half of the fitted maximal effect.

Each molecule was assayed against Beta-2 adrenergic receptor (Homo sapiens) (UniProt P07550) (assay: qHTS assay of beta-arrestin-biased ligands of beta2-adrenergic receptor: Hit Validation with GloSensor). Settings: W9-Glo22F cells, GloSensor cAMP luminescence, beta2AR agonism; activation: at 46.1 µM (top of the series).
Beta-2 adrenergic receptor (Homo sapiens), sequence (P07550 whole entry, looked up): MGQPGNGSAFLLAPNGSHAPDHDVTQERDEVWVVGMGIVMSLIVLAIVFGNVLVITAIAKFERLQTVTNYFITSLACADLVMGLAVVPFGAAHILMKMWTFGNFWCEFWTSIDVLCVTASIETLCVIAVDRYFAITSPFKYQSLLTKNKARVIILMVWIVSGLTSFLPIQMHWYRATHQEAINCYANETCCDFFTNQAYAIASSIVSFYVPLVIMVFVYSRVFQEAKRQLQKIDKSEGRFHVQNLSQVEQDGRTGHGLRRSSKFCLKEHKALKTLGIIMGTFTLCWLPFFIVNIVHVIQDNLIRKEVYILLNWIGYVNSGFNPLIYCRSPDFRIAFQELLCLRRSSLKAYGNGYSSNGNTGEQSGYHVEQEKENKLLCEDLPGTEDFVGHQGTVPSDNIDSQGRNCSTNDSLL
Method in brief: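 Luminescence measured 10 min after GloSensor reagent addition at room temperature. Preceded by compound pinning onto W9-Glo22F cells that had been cultured overnight at 37 deg C under 5% CO2.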
For `CCCNC(=O)Cn1cnc2sc(C(=O)Nc3ccc4c(c3)OCO4)c(C)c2c1=O`, the Potency was “inactive”. With `CCOC(=O)c1cnc(-n2nc(C)cc2C)nc1NC` the Potency was “inactive”. `O=C1NC2(C=Cc3c(ccc4ccccc34)O2)Oc2ccccc21` (stereo not given) was tested, and the Potency was “inactive”. In the case of `Oc1ccccc1/C=N/Nc1nc2ccccc2o1`, the Potency is reported as “inactive”. `Cc1cc(-c2n[nH]c(=S)n2/N=C/C(Br)=C/c2ccccc2)n[nH]1` was tested, and the Potency was “inactive”. `C=CCNC(=S)N/N=C(\C)c1cccc(NC(C)=O)c1` was tested, and the Potency was 23.1 µM (active). In the case of `S=c1ccc2ccccc2[nH]1`, the Potency is reported as “inactive”. For `O=C(Nc1ccccc1)N1CCCC(c2nc(-c3cccs3)no2)C1` (stereo not given), the Potency was “inactive”. `C=CC[n+]1c(-c2ccc(C)cc2)csc1NNC(=O)Nc1ccccc1` was tested, and the Potency was “inactive”. `C=CCNC(=S)N/N=C(\C)c1cccnc1` was tested, and the Potency was “inactive”. `S=c1nc(-c2ccccc2)[nH]c2ccccc12` was tested, and the Potency was 32.6 µM (active). `O=C(NCCN1CCOCC1)c1ccccc1Cl` was tested, and the Potency was 20.6 µM (active). With `O=C(CSc1cccc2cccnc12)N1CCCC1` the Potency was “inactive”. For `CCN(CC)c1ccc(/C=N/Nc2nc(C)cc(C)n2)cc1`, the Potency was “inactive”. With `COCCCNC(=S)N/N=C/c1cccc(OC)c1O` the Potency was “inactive”. With `COCC(=O)Nc1c(C(=O)Nc2ccc3c(c2)OCCO3)oc2ccccc12` the Potency was “inactive”. In the case of `S=c1[nH]nc(-c2ccco2)n1/N=C/C(Cl)=C/c1ccccc1`, the Potency is reported as “inactive”. In the case of `Cc1nn2c(nc1=O)NNC2(C)C(C)(C)C` (stereo not given), the Potency is reported as “inactive”. For `O=C(N/N=C/c1cn(-c2ccccc2)nc1-c1cc2ccccc2o1)c1cccnc1`, the Potency was “inactive”. `CCOC(=O)c1c(C)nc2c(c1-c1ccccc1)C(=O)CC(C)(C)C2` was tested, and the Potency was “inactive”. With `COc1ccc(-c2c(-c3ccccc3)c(C(=O)C(=O)NCCCN(C)C)n3ccc4cc(OC)c(OC)cc4c23)cc1OC` the Potency was “inactive”. For `CCN(CC)c1cc(C(F)(F)F)nc(-c2ccccn2)n1`, the Potency was “inactive”. `Cc1ccc2c(c1)[C@H]1[C@H](CO2)[C@H](c2ccccc2)[C@]2(C)C(=O)Nc3ccccc3C(=O)N12` was tested, and the Potency was “inactive”. For `CCOc1ccc(C(C)=O)cc1COC(=O)CN1C(=O)NC2(CCCC2)C1=O`, the Potency was “inactive”. `COC(=O)c1scc(C)c1S(=O)(=O)Nc1ccc(C)cc1` was tested, and the Potency was “inactive”. In the case of `CCOc1ccc(/C(CCC(=O)O)=N/NC(=S)NC(C)C)cc1`, the Potency is reported as “inactive”. With `COc1cccc(N2CCN(C(=O)/C=C/c3ccco3)CC2)c1` the Potency was “inactive”. For `N#C/C(=C\c1cccc(O)c1)C(=O)Nc1ccc2c(c1)OCCO2`, the Potency was “inactive”. With `CCNC(=S)N/N=C(\C)c1cccc(C(F)(F)F)c1` the Potency was “inactive”. `COc1c(-c2ccc(O)c(O)c2)oc2cc(O)cc(O)c2c1=O` was tested, and the Potency was 20.6 µM (active). With `CCNc1nc(NCC)nc(N(C)/N=C/c2ccco2)n1` the Potency was 20.6 µM (active). `CCOc1ccc(/C(CCC(=O)O)=N/NC(=S)NCCc2ccccc2)cc1` was tested, and the Potency was “inactive”. `C=CCOc1ccc2ccccc2c1CNn1c(C)n[nH]c1=S` was tested, and the Potency was 8.2 µM (active). In the case of `COc1cccc(NC(=S)NN=C2CCCCCC2)c1`, the Potency is reported as “inactive”. `Cc1ccc(/C(=N/Nc2ncnc3ccccc23)C(=O)O)cc1` was tested, and the Potency was “inactive”. In the case of `Cc1ccc(CONC(=O)c2ccccc2Cl)cc1`, the Potency is reported as “inactive”. For `Cn1c(/C=C/c2ccc([N+](=O)[O-])o2)nc2ccccc2c1=O`, the Potency was “inactive”. For `CC/C(=N\NC(=S)NC(C)C)c1ccc(OC)c(OC)c1`, the Potency was 23.1 µM (active). For `CC(C)C(=O)N1CCC2(CC1)Oc1ccc(Cl)cc1C(=O)C21CC(c2ccccc2)=NO1` (stereo not given), the Potency was “inactive”. With `C/C(=N\NC(=S)NC1CCCCC1)c1cccs1` the Potency was “inactive”. With `C=CCNc1nc(Cl)nc(NC2CCCCC2)n1` the Potency was 23.1 µM (active). With `COc1ccc2c(c1)c(=O)c(C(=O)c1ccccc1)cn2Cc1ccccc1` the Potency was “inactive”. `S=C(Nc1nc2c(s1)CCCC2)NC1CC1` was tested, and the Potency was “inactive”. `CCN(CC)S(=O)(=O)c1ccc(N=Nc2c(C)[nH]n(C(N)=S)c2=O)cc1` was tested, and the Potency was “inactive”. `Cc1cc(C)nc(-n2nc(C)cc2NC(=O)CN2CCCC2)n1` was tested, and the Potency was 20.6 µM (active). `O=C(CNC(=O)c1ccccc1F)Nc1ccc2c(c1)OCO2` was tested, and the Potency was “inactive”. For `C=C(C)C(=O)OC1(C(F)(F)F)Oc2cc(C)ccc2NC1=O` (stereo not given), the Potency was “inactive”. With `COc1ccccc1NC(=S)N/N=C1\CC(C)(C)Oc2ccc(O)cc21` the Potency was “inactive”. For `C/C(=N\NC(=S)NC(C)C)c1ccco1`, the Potency was “inactive”. With `Cc1nc2ccc(NC(=O)CS(=O)(=O)c3ccc(F)cc3)cc2s1` the Potency was “inactive”. With `CC1CCCC/C1=N\NC(=S)NCCc1ccccc1` (stereo not given) the Potency was “inactive”. For `CCc1cc(C(=O)N(CC(C)C)c2c(N)n(Cc3ccccc3)c(=O)[nH]c2=O)sc1C`, the Potency was “inactive”. With `Cc1[nH]c2ccccc2c1C(=O)C(C)OC(=O)c1ccc(NC(=O)CC#N)cc1` (stereo not given) the Potency was “inactive”. For `CCOC(=O)C1(O)CC(C)=NN1C(=O)c1cccc(Cl)c1` (stereo not given), the Potency was “inactive”. In the case of `Cn1c(-c2csc(-c3ccccc3)n2)n[nH]c1=S`, the Potency is reported as 20.6 µM (active). For `COc1ccc(NC(=O)c2cc3c(-c4ccc(OC)c(OC)c4)nn(C)c3s2)cc1OC`, the Potency was “inactive”. `O=C(C[C@H]1C[C@H](C(=O)N2CCCCC2)[C@@]2(CCc3ccccc3)c3[nH]c4cc(-c5ccco5)ccc4c3CCN2C1=O)NCCC1=CCCCC1` was tested, and the Potency was “inactive”. For `CO/C=C\C=C/c1nnn(-c2ccc(Cl)cc2)n1`, the Potency was “inactive”. `O=C1NC(=NCc2ccccc2)S/C1=C/c1ccc(O)cc1` was tested, and the Potency was 23.1 µM (active). For `COc1ccc(/C=N/Nc2nncc3ccccc23)c(OC)c1`, the Potency was “inactive”. In the case of `Oc1ccc(/C=N/NC(=S)NC2CC3CCC2C3)cc1` (stereo not given), the Potency is reported as “inactive”. With `Cc1ccc(N(Cc2cc(=O)[nH]c3ccccc23)C(=O)c2ccco2)cc1` the Potency was “inactive”. In the case of `Cn1c(CNC(=O)c2ccccc2F)nnc1SCC(=O)c1ccccc1`, the Potency is reported as “inactive”. With `CCOC(=O)c1cnc(-n2nc(C)cc2C)nc1N(C)C` the Potency was “inactive”. With `CC(C)[C@H](NC(=O)c1ccccc1Cl)C(=O)Nc1nc(-c2ccccn2)cs1` the Potency was “inactive”. In the case of `O=C(/C=C/c1ccc(N2CCCCC2)c([N+](=O)[O-])c1)c1ccc(S(=O)(=O)N2CCCC2)cc1`, the Potency is reported as “inactive”. `COc1ccc(C(=O)N/N=C/C(Br)=C/c2ccccc2)cc1` was tested, and the Potency was “inactive”. In the case of `COc1cc(/C=C2\SC(=N)N(c3ccc4c(c3)OCO4)C2=O)cc(OC)c1O`, the Potency is reported as 20.6 µM (active). For `CC1(C)C/C(=N\NC(=S)Nc2ccccc2F)c2cc(O)ccc2O1`, the Potency was “inactive”. With `Oc1[nH]c2ccc(Br)cc2c1N=NC(=S)NCC1CCCO1` (stereo not given) the Potency was “inactive”. In the case of `NC(=S)N/N=C/c1ccc(-c2ccccc2)o1`, the Potency is reported as “inactive”. `CCOc1ccc(C(C)=O)cc1COC(=O)c1ccc2c(c1)NC(=O)CS2` was tested, and the Potency was 4.61 µM (active). `O=C(NC1CCCCC1)N(Cc1cc2cc3c(cc2[nH]c1=O)OCCO3)CC1CCCO1` (stereo not given) was tested, and the Potency was “inactive”. `C/C(=N\NC(=S)NC1CCCCC1)c1ccc(C)o1` was tested, and the Potency was “inactive”. In the case of `COc1ccc(/C(C)=N/NC(=S)NCCc2ccccc2)c(O)c1`, the Potency is reported as “inactive”. For `CCOC(=O)c1ccccc1NC1c2ccccc2C(=O)N1C1CCN(C(=O)OCC)CC1` (stereo not given), the Potency was “inactive”. For `COc1cc(/C=C2\CC/C(=C\c3ccc(OCCO)c(OC)c3)C2=O)ccc1OCCO`, the Potency was 18.4 µM (active). In the case of `C[C@H](C(=O)CC(=O)OC(C)(C)C)[C@H](O)c1ccccc1`, the Potency is reported as “inactive”. With `COC(=O)c1c(NC(=O)CS(=O)(=O)c2ccccc2)sc(C)c1C` the Potency was “inactive”. `C=CC[n+]1c(-c2ccc(OC)c(OC)c2)csc1NNC(=O)Nc1ccccc1` was tested, and the Potency was 10.3 µM (active). `COc1cc(CN(C2CCCCC2)S(=O)(=O)c2ccc(S(=O)(=O)N(C)C3CCCCC3)cc2)cc(OC)c1OC` was tested, and the Potency was “inactive”. With `COc1ccccc1NC(=O)COC(=O)c1ccc2ccccc2n1` the Potency was “inactive”. With `CCNC(=S)N/N=C/c1cccs1` the Potency was 5.8 µM (active). `Cc1cc(N)n(Cc2cccs2)n1` was tested, and the Potency was “inactive”. For `N#CC1=C(N)OC2=C(CC/C2=C\c2ccccc2)C1c1ccccc1` (stereo not given), the Potency was “inactive”. With `O=C(CSCC(=O)Nc1cccc([N+](=O)[O-])c1)Nc1ccccc1` the Potency was “inactive”. With `O=C(Oc1ccc(Cl)c2cccnc12)c1ccco1` the Potency was “inactive”. For `COc1ccc(NC(=O)C(=O)NCC(c2ccco2)N2CCc3ccccc32)cc1` (stereo not given), the Potency was “inactive”. For `Cn1c(SCC(=O)N/N=C/C=C/c2ccco2)nc2ccccc21`, the Potency was “inactive”. In the case of `O=[N+]([O-])c1ccc(Cl)c(C2Nc3cccc4cccc(c34)N2)c1`, the Potency is reported as 0.0046 µM (active). In the case of `CNc1sc(C(=O)c2cccs2)c(N)c1-c1nc2ccccc2s1`, the Potency is reported as “inactive”. `COc1ccc(Oc2nc(-c3ccncc3)nc3ccccc23)cc1` was tested, and the Potency was 29.1 µM (active). In the case of `COc1cc(/C=N/Nc2ccc(F)cc2F)cc(OC)c1O`, the Potency is reported as “inactive”. In the case of `COc1ccc2c(C)nc(Nc3nc(C)cc(C)n3)nc2c1`, the Potency is reported as “inactive”. For `CCc1ccc(CNc2ccc(O)cc2)cc1`, the Potency was “inactive”. With `O=C(Nc1ccc(Nc2ccccc2)cc1)c1cc([N+](=O)[O-])ccc1Cl` the Potency was “inactive”. With `Cc1ccc(CNc2ccc(O)cc2)cc1` the Potency was “inactive”. With `Cc1cccc(NC(=S)NC(=O)C2CC2)c1` the Potency was “inactive”. For `O=C(Nc1ccc(Cl)cc1)/C(=C/c1cccc(O)c1)c1nc2ccccc2s1`, the Potency was “inactive”. In the case of `CN1CCN(C(=O)c2ccccc2[N+](=O)[O-])CC1`, the Potency is reported as “inactive”. In the case of `NC(=S)Nc1nc2ccccc2s1`, the Potency is reported as “inactive”. `CCOC(=O)C1=CN(Cc2cccc(-c3cccnc3)c2)S(=O)(=O)N(CC)C1C` (stereo not given) was tested, and the Potency was “inactive”. With `Cc1ccc(NC(=S)NC(NC(=O)c2ccco2)C(Cl)(Cl)Cl)cc1` (stereo not given) the Potency was “inactive”. With `Cc1cccc(NC(=S)NCc2ccco2)n1` the Potency was “inactive”. In the case of `CN(C(=O)CSc1ccncc1)C1CCCN(Cc2ccccc2F)C1` (stereo not given), the Potency is reported as “inactive”. In the case of `NC(=S)NN=C(Cc1ccccc1)Cc1ccccc1`, the Potency is reported as 32.6 µM (active). `O=C(Cn1c(=O)c2sccc2n(Cc2cccc([N+](=O)[O-])c2)c1=O)NCCc1ccccc1` was tested, and the Potency was “inactive”. `CCC(=O)N1CCC2(CC1)Oc1ccc(Cl)cc1C(=O)C21CC(c2ccccc2)=NO1` (stereo not given) was tested, and the Potency was 23.1 µM (active). With `O=C(N/N=C/c1ccccc1OC(=O)c1ccc2c(c1)OCO2)c1ccccc1` the Potency was “inactive”. For `O=C(/C=C/c1ccc(F)cc1)NC(=S)N1CCN(Cc2ccccc2)CC1`, the Potency was “inactive”.
